Measured values: PMC3218832

What was measured:
Test in all cases: protein binding microarray; high values mean tight binding
Settings in all cases: dsDNA, one strand shown
RELARELA (p65 homodimer) = RELARELA (p65 homodimer) (Homo sapiens, UniProt Q04206 1-307)
p50p50 homodimer = p50p50 homodimer (Homo sapiens, UniProt P19838 7-356)
p52p52 homodimer = biological target: T1, p52p52 homodimer (Homo sapiens, UniProt Q00653 4-332)
T1 sequence: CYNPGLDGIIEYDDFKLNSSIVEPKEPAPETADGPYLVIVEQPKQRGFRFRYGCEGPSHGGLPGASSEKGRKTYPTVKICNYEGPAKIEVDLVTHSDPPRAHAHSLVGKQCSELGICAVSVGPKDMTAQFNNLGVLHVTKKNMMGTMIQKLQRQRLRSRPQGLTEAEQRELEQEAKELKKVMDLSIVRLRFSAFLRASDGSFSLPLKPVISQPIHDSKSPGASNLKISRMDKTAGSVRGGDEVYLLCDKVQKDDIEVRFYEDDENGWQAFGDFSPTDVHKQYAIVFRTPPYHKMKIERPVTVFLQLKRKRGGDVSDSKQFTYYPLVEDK

[1] = biological target: RELA (p65) subunit of heterodimer;p50 subunit (Homo sapiens;Homo sapiens, UniProt Q04206;P19838 1-307;7-356)
RELA (p65) subunit of heterodimer;p50 subunit, sequence (Q04206 1-307, chain 1 of 2): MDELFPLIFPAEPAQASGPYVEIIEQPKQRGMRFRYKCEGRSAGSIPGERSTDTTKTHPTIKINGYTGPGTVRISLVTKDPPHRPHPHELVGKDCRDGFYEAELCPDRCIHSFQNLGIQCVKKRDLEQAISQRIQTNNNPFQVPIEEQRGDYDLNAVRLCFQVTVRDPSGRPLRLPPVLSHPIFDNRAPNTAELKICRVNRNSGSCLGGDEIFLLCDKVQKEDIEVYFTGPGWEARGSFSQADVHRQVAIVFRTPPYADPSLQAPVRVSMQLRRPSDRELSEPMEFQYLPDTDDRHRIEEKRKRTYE
RELA (p65) subunit of heterodimer;p50 subunit, sequence (P19838 7-356, chain 2 of 2): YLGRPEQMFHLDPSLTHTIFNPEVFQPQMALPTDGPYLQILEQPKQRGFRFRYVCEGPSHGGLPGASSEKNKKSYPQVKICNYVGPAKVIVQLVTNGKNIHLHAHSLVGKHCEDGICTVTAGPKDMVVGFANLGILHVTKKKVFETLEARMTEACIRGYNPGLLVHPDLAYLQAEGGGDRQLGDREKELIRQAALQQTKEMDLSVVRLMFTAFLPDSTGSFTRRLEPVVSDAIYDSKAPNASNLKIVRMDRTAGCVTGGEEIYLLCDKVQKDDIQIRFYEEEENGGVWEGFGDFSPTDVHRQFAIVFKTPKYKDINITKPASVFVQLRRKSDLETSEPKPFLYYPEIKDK

[2] = biological target: RELA (p65) subunit of heterodimer;p52 subunit (Homo sapiens;Homo sapiens, UniProt Q04206;Q00653 1-307;4-332)
RELB subunit;p50 subunit = RELB subunit;p50 subunit (Homo sapiens;Homo sapiens, UniProt Q01201;P19838 120-401;7-356)
RELB subunit;p52 subunit = biological target: T2, RELB subunit;p52 subunit (Homo sapiens;Homo sapiens, UniProt Q01201;Q00653 120-401;4-332)
T2 sequence 1: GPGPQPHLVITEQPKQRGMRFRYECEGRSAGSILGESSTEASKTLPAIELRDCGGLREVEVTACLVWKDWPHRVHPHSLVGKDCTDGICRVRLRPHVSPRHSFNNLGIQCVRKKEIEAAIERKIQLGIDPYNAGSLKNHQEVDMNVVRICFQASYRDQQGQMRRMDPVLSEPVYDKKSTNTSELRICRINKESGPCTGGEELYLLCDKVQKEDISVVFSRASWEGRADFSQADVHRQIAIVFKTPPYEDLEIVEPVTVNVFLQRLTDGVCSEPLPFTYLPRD
T2 sequence 2: T1 sequence

[3] = biological target: C-Rel subunit;p50 subunit (Homo sapiens;Homo sapiens, UniProt Q04864;P19838 1-285;7-356)
[4] = biological target: T3, C-Rel subunit;p52 subunit (Homo sapiens;Homo sapiens, UniProt Q04864;Q00653 1-285;4-332)
T3 sequence 1: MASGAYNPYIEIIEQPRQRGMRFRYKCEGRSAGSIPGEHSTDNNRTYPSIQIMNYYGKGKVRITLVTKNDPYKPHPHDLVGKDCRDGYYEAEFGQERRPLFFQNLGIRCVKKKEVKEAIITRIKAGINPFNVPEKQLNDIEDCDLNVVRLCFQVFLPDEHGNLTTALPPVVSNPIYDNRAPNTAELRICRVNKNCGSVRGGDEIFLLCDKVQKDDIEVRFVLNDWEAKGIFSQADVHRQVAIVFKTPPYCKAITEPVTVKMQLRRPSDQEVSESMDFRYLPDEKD
T3 sequence 2: T1 sequence

RELARELA (p65 homodimer), sequence (Q04206 1-307): as the sequence (Q04206 1-307, chain 1 of 2) above
p50p50 homodimer, sequence (P19838 7-356): as the sequence (P19838 7-356, chain 2 of 2) above

Row | Sequence | binding signal (RELARELA (p65 homodimer)) [z-score] | binding signal (p50p50 homodimer) [z-score] | binding signal (p52p52 homodimer) [z-score] | binding signal [1] [z-score] | binding signal [2] [z-score] | binding signal (RELB subunit;p50 subunit) [z-score] | binding signal (RELB subunit;p52 subunit) [z-score] | binding signal [3] [z-score] | binding signal [4] [z-score]
1 | GGAAGAACCCC | 0.624 | 0.621 | 0.666 | 1.02 | 1.03 | 0.343 | 0.678 | 0.685 | 0.755
2 | AGGTACATCCT | -0.603 | -0.00392 | 0.047 | -0.495 | -0.249 | -0.147 | -0.293 | -0.674 | -0.415
3 | GAATATATCCC | 0.0475 | -0.184 | -0.107 | -0.275 | -0.268 | -0.131 | -0.295 | -0.368 | -0.351
4 | AGGTAATTCCT | 1.47 | 0.62 | 1.15 | 0.471 | 0.62 | 0.351 | 0.553 | 0.224 | 0.709
5 | AGATAAGCCCT | -0.464 | -1.05 | -0.697 | -0.764 | -0.927 | -1.1 | -0.798 | -0.985 | -0.712
6 | AGGTTTTCCCC | 3.11 | 1.14 | 3.16 | 2.17 | 2.48 | 2.01 | 2.3 | 1.8 | 2.63
7 | CGGGTATCCCC | 1.9 | 0.854 | 2.48 | 1.84 | 2.01 | 0.893 | 1.59 | 1.64 | 2.53
8 | AGGTTGCTCCC | -0.396 | -0.987 | -0.528 | -0.584 | -0.648 | -0.569 | -0.67 | -0.696 | -0.587
9 | GAAGGAGTCCT | -0.288 | -1.55 | -0.648 | -0.892 | -0.934 | -0.985 | -0.808 | -1.08 | -0.746
10 | GGGGAGGTCCT | 0.546 | 0.328 | 1.26 | 0.275 | 0.847 | 0.375 | 0.376 | 0.314 | 0.559
11 | CAGGGAGTCCT | 0.0727 | 0.0337 | -0.143 | -0.336 | -0.215 | -0.201 | -0.323 | -0.383 | -0.23
12 | AAATGCTTCCC | 0.511 | -0.412 | -0.425 | -0.0858 | -0.314 | -0.27 | -0.535 | 0.16 | -0.384
13 | CAGAGACCCCC | -1.05 | 0.706 | 0.0929 | 0.407 | 0.302 | 0.373 | 0.502 | 0.323 | 0.174
14 | AAGGTCACCCT | -0.86 | -1.49 | -0.495 | -0.903 | -0.928 | -0.645 | -0.697 | -1.21 | -0.77
15 | CGAAGGACCCT | -1.31 | -1.42 | -0.622 | -0.948 | -0.812 | -0.928 | -0.721 | -1.47 | -0.87
16 | AGATGAATCCT | -0.706 | -1.32 | -0.542 | -1 | -0.972 | -1.28 | -1.16 | -1.39 | -0.907
17 | GAGGTCCCCCT | 0.588 | 1.14 | 0.954 | 1.63 | 1.22 | 1.56 | 1.97 | 1.28 | 1.05
18 | GGAAGCTTCCT | 0.818 | -1.04 | -0.619 | -0.33 | -0.759 | -1.01 | -0.836 | -0.977 | -0.614
19 | GAATACTCCCC | 0.403 | 0.933 | 0.502 | 0.707 | 0.752 | 0.8 | 0.628 | 0.806 | 0.479
20 | AGAATTGTCCC | 0.95 | 0.906 | 0.873 | 0.803 | 0.85 | 0.82 | 0.675 | 0.87 | 0.604
21 | AAGTGATTCCT | -0.0511 | -0.869 | -0.482 | -0.602 | -0.719 | -0.843 | -0.976 | -0.572 | -0.598
22 | AAGAGCTTCCC | 0.146 | -0.795 | -0.487 | -0.305 | -0.49 | -0.563 | -0.671 | -0.423 | -0.463
23 | CGGGGAATCCC | 3.57 | 1.22 | 3.13 | 2.36 | 2.81 | 2.64 | 2.75 | 2.51 | 3.54
24 | CGGTGTACCCT | -0.287 | -0.0219 | 0.0503 | -0.317 | -0.282 | -0.0463 | -0.155 | -0.172 | -0.317
25 | AGAAGATTCCT | 0.055 | -1.1 | -0.567 | -0.642 | -0.681 | -0.914 | -0.843 | -0.495 | -0.373
26 | CGATTAACCCT | -0.485 | -0.551 | -0.421 | -0.497 | -0.556 | -0.691 | -0.624 | -0.83 | -0.644
27 | AGATTCCTCCC | 0.213 | -0.426 | -0.138 | -0.135 | -0.146 | -0.305 | -0.191 | 0.176 | -0.118
28 | CAGAAAGTCCT | 1.03 | -0.724 | -0.508 | -0.351 | -0.61 | -0.693 | -0.785 | -0.362 | -0.371
29 | AAATATGTCCT | -0.0065 | -1.09 | -0.534 | -0.78 | -0.678 | -0.828 | -0.738 | -0.967 | -0.696
